# Source: PubChem BioAssay (Tox21)
# A number with no mark means an inactive call. Results filed as inconclusive are left out. A call without a number means that no potency is given here. The source made the active and inactive calls. The call rests on the fitted dose curve; in most records, active means well fitted curve in the direction sought with a large enough effect in the repeat runs; inconclusive means weak or mixed curves; inactive means no such curve, though single readings can be large; an effect the other way counts as inactive or inconclusive.
# Assays:
# [1] = qHTS RealTime-Glo MT Cell Viability Assay in HEK293 cells - 16 hour (AID 1224872); conditions: RealTime-Glo luminescence; series mostly up to 76.8 µM; further: top concentration of the series differs between compounds; nearly all actives have a fitted effect of over 50% in size
# Procedure, shortened: (§1)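 Viability tracked continuously by luminescence as live cells reduce a prosubstrate for NanoLuc; HEK293 cells preincubated 5 h, compound-treated at 37 C, and read at 0, 8, 16, 24, 32 and 40 h.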
# [2] = qHTS RealTime-Glo MT Cell Viability Assay in HepG2 cells - 8 hour (AID 1224873); conditions: RealTime-Glo luminescence; series mostly up to 76.8 µM; further: nearly all actives have a fitted effect of over 55% in size
# Procedure, shortened: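 HepG2 cells (600/well) mixed with RealTime-Glo MT reagent, settled 5 h at 37 C/5% CO2 before compound addition. Nonlytic NanoLuc luminescence from viable-cell prosubstrate reduction read repeatedly during 40 h treatment at 37 C.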
# [3] = qHTS RealTime-Glo MT Cell Viability Assay in HEK293 cells - 40 hour (AID 1224874); conditions: RealTime-Glo luminescence; max response: stronger effect = lower value; further: nearly all actives have a fitted effect of over 50% in size
# Procedure, shortened: (§2)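 Viable HEK293 cells reduce a cell-permeant prosubstrate; the product diffuses out and is consumed by NanoLuc in the medium to give light. Compounds went in after a 5 h incubation and plates were read over the treatment course.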
# [4] = A CellTox Green Cytotoxicity Assay to monitor cytotoxicity in HEK293 cells - 24 hour (AID 1224875); conditions: CellTox Green fluorescence; series mostly up to 76.8 µM; further: nearly all actives have a fitted effect of over 45% in size
# Procedure, shortened: (§3)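 Fluorescence intensity, read at 0, 8, 16, 24, 32 and 40 h of compound treatment, reflected dye binding to DNA of dead HEK293 cells; compounds (23 nL, DMSO) were added 5 h after plating cells with reagent.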
# [5] = A CellTox Green Cytotoxicity Assay to monitor cytotoxicity in HepG2 cells - 16 hour (AID 1224876); conditions: CellTox Green fluorescence; series mostly up to 76.8 µM; further: nearly all actives have a fitted effect of over 45% in size
# Procedure, shortened: (§4)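 Using 1536-well format, dye-containing HepG2 suspension was seeded, allowed 5 h at 37 C/5% CO2, dosed by pintool with compounds, positive and negative controls, and imaged for fluorescence across 40 h.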
# [6] = qHTS RealTime-Glo MT Cell Viability Assay in HepG2 cells - 32 hour (AID 1224877); conditions: RealTime-Glo luminescence; series mostly up to 76.8 µM; further: nearly all actives have a fitted effect of over 55% in size; further: potency means the concentration at half of the fitted maximal effect
# Procedure, shortened: (§5)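 Viability was tracked continuously by NanoLuc luminescence from prosubstrate reduced by living HepG2 cells, at successive time points over 40 h of compound exposure. Cells with reagent were preincubated 5 h at 37 °C before compound addition.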
# [7] = A CellTox Green Cytotoxicity Assay to monitor cytotoxicity in HepG2 cells - 24 hour (AID 1224878); conditions: CellTox Green fluorescence; series mostly up to 76.8 µM; further: nearly all actives have a fitted effect of over 45% in size
# Procedure, shortened: as §4
# [8] = qHTS RealTime-Glo MT Cell Viability Assay in HEK293 cells - 0 hour (AID 1224880); conditions: RealTime-Glo luminescence; series mostly up to 76.8 µM; further: top concentration of the series differs between compounds; nearly all actives have a fitted effect of over 45% in size
# Procedure, shortened: as §2
# [9] = A CellTox Green Cytotoxicity Assay to monitor cytotoxicity in HEK293 cells - 32 hour (AID 1224881); conditions: CellTox Green fluorescence; series mostly up to 76.8 µM; further: nearly all actives have a fitted effect of over 40% in size
# Procedure, shortened: as §3
# [10] = A CellTox Green Cytotoxicity Assay to monitor cytotoxicity in HepG2 cells - 0 hour (AID 1224882); conditions: CellTox Green fluorescence; series mostly up to 76.8 µM; further: nearly all actives have a fitted effect of over 35% in size
# Procedure, shortened: as §4
# [11] = A CellTox Green Cytotoxicity Assay to monitor cytotoxicity in HepG2 cells - 32 hour (AID 1224883); conditions: CellTox Green fluorescence; series mostly up to 76.8 µM; further: nearly all actives have a fitted effect of over 50% in size
# Procedure, shortened: as §4
# [12] = A CellTox Green Cytotoxicity Assay to monitor cytotoxicity in HEK293 cells - 8 hour (AID 1224884); conditions: CellTox Green fluorescence; series mostly up to 76.8 µM; further: nearly all actives have a fitted effect of over 35% in size
# Procedure, shortened: as §3
# [13] = qHTS RealTime-Glo MT Cell Viability Assay in HepG2 cells - 16 hour (AID 1224885); conditions: RealTime-Glo luminescence; series mostly up to 76.8 µM; further: nearly all actives have a fitted effect of over 50% in size
# Procedure, shortened: as §5
# [14] = qHTS RealTime-Glo MT Cell Viability Assay in HEK293 cells - 24 hour (AID 1224886); conditions: RealTime-Glo luminescence; series mostly up to 76.8 µM
# Procedure, shortened: as §1
# [15] = qHTS RealTime-Glo MT Cell Viability Assay in HEK293 cells - 8 hour (AID 1224887); conditions: RealTime-Glo luminescence; series mostly up to 76.8 µM
# Procedure, shortened: as §2
# [16] = A CellTox Green Cytotoxicity Assay to monitor cytotoxicity in HEK293 cells - 16 hour (AID 1224888); conditions: CellTox Green fluorescence; series mostly up to 76.8 µM; further: nearly all actives have a fitted effect of over 35% in size
# Procedure, shortened: as §3
# [17] = qHTS RealTime-Glo MT Cell Viability Assay in HepG2 cells - 0 hour (AID 1224889); conditions: RealTime-Glo luminescence; series mostly up to 76.8 µM; further: nearly all actives have a fitted effect of over 50% in size
# Procedure, shortened: as §5
# [18] = A CellTox Green Cytotoxicity Assay to monitor cytotoxicity in HepG2 cells - 8 hour (AID 1224890); conditions: CellTox Green fluorescence; series mostly up to 76.8 µM; further: nearly all actives have a fitted effect of over 45% in size
# Procedure, shortened: as §4
# [19] = A CellTox Green Cytotoxicity Assay to monitor cytotoxicity in HepG2 cells - 40 hour (AID 1224879); conditions: CellTox Green fluorescence; series mostly up to 76.8 µM; further: nearly all actives have a fitted effect of over 40% in size
# Procedure, shortened: as §4
compound,measurement,setting,value
CC(C)[N+](C)(CCC(C(N)=O)(c1ccccc1)c1ccccc1)C(C)C,Potency,[1],inactive
same,outcome,[2],inactive
same,max response,[3],-2.84%
same,Potency,[4],inactive
same,Potency,[5],inactive
same,Potency,[6],21.3 µM (active)
same,Potency,[7],inactive
same,outcome,[8],inactive
same,Potency,[9],inactive
same,outcome,[10],inactive
same,Potency,[11],inactive
same,Potency,[12],inactive
same,Potency,[13],inactive
same,Potency,[14],inactive
same,Potency,[15],inactive
same,Potency,[16],inactive
same,outcome,[17],inactive
same,Potency,[18],inactive
CC[C@H](N)c1ccccc1,Potency,[1],inactive
same,outcome,[2],inactive
same,max response,[3],5.02%
same,Potency,[4],inactive
same,Potency,[5],inactive
same,Potency,[6],inactive
same,Potency,[7],inactive
same,Potency,[19],inactive
same,outcome,[8],inactive
same,Potency,[9],inactive
same,outcome,[10],inactive
same,Potency,[11],inactive
same,Potency,[13],inactive
same,Potency,[14],inactive
same,Potency,[15],inactive
same,outcome,[17],inactive
same,Potency,[18],inactive
C[N+]1(C)CCCCC1,Potency,[1],inactive
same,outcome,[2],inactive
same,max response,[3],19.2%
same,Potency,[4],inactive
same,Potency,[5],inactive
same,Potency,[6],inactive
same,Potency,[7],inactive
same,Potency,[19],inactive
same,outcome,[8],inactive
same,Potency,[9],inactive
same,outcome,[10],inactive
same,Potency,[11],inactive
same,Potency,[13],inactive
same,Potency,[14],inactive
same,Potency,[15],inactive
same,Potency,[16],inactive
same,outcome,[17],inactive
same,Potency,[18],inactive
C=C1CC[C@@]2(O)[C@H]3Cc4ccc(O)c5c4[C@@]2(CCN3CC2CC2)[C@H]1O5,Potency,[1],inactive
same,outcome,[2],inactive
same,max response,[3],9.06%
same,Potency,[4],inactive
same,Potency,[5],inactive
same,Potency,[6],inactive
same,Potency,[7],inactive
same,Potency,[19],inactive
same,outcome,[8],inactive
same,Potency,[9],inactive
same,outcome,[10],inactive
same,Potency,[11],inactive
same,Potency,[12],inactive
same,Potency,[14],inactive
same,outcome,[17],inactive
same,Potency,[18],inactive
CCNP(=S)(OC)O/C(C)=C/C(=O)OC(C)C (stereo unspecified),Potency,[1],inactive
same,outcome,[2],inactive
same,max response,[3],-13.5%
same,Potency,[4],inactive
same,Potency,[5],inactive
same,Potency,[6],inactive
same,Potency,[7],inactive
same,Potency,[19],inactive
same,Potency,[9],inactive
same,outcome,[10],inactive
same,Potency,[11],inactive
same,Potency,[12],inactive
same,Potency,[13],inactive
same,Potency,[14],inactive
same,Potency,[15],inactive
same,Potency,[16],inactive
same,outcome,[17],inactive
same,Potency,[18],inactive
O=P(O)(O)CN(CP(=O)(O)O)CP(=O)(O)O,outcome,[2],inactive
same,activity change,[4],"29.5% [at 15.8 µM, stronger effect = higher value]"
same,Potency,[5],inactive
same,Potency,[6],inactive
same,Potency,[7],inactive
same,Potency,[19],inactive
same,cytotoxicity increase,[9],21.6% [at 15.8 µM]
same,outcome,[10],inactive
same,Potency,[11],inactive
same,cytotoxicity increase,[12],30% [at 15.8 µM]
same,Potency,[13],inactive
same,activity change,[16],"27.1% [at 15.8 µM, stronger effect = higher value]"
same,outcome,[17],inactive
same,Potency,[18],inactive
